Dicer inh – inhibitors of human Dicer processing of pre-microRNA; cat-ELCCA pre-miR-21 Dicer processing, chemiluminescence; hits give high values; z-score at 25 µM; 6% of 47,000 active; in the data active means z-score above about 3, passing the limit was not always enough;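 further: higher signal means more uncleaved substrate so more Dicer inhibition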
A number is an active result; - = inactive. The sample as a whole holds a higher share of hits than the screen did.

SMILES	Dicer inh
COC(=O)C1=C(C)NC2=C(C(=O)CC(c3ccc(Cl)cc3)C2)C1c1ccc(C)cc1 (stereo not given)	-
CC(C)(C)c1cc2nc(C(F)(F)F)cc(C#N)n2n1	-
O=C(c1ccc(Br)cc1)N1CC2C3CCC(O3)C2C1 (stereo not given)	-
O=C(Cn1ccc(C(F)(F)F)n1)Nc1ccc(Cl)cc1	-
CCCc1cnc(N2CCN(S(C)(=O)=O)CC2)nc1	3.5
N#Cc1sc2nc3ccccc3n2c1N	-
CSC(=NC(=O)c1c(Cl)cccc1Cl)N1CCOCC1	-
Nc1ncnc2c1ncn2CC(O)CO (stereo not given)	6.81
CC(C)(C)n1cnnc1Sc1ccc(C(F)(F)F)cc1[N+](=O)[O-]	-
CCCOC(=O)Cn1nnc2sc3c(c2c1=O)CCCC3	-
O=C1CCC(=O)N1CNc1ccc(F)cc1F	4.57
CC(C)(C)OC(=O)N1CCCC[C@@H]1C(=O)O	-
Cc1ccc(-c2noc(CSc3nnc(C)n3-c3ccccc3)n2)cc1	-
CC(=O)c1ccc(S(=O)(=O)NC(=O)NC2CCCCC2)cc1	-
CC(=O)Nc1ccc(NC(=O)CCC(=O)O)cc1	-
CCC(C)N1C(=O)N(C)C2NC(=O)NC21 (stereo not given)	-
CCOC(=O)c1cnc2ccc(OC)cc2c1Cl	-
N#Cc1ccc(C#CCOC(=O)Nc2ccccc2)cc1	-
S=C(N/N=C/c1ccc(Cl)c(Cl)c1)NC1CC2CCC1C2 (stereo not given)	-
O=C(CCSCc1ccco1)NNC(=O)N1Cc2ccccc2Oc2ccc(Cl)cc21	-
CCc1ccc(C(=O)CSc2nc3nc(C)cc(C)c3c(=O)[nH]2)cc1	-
CCCCCCc1c(O)nc(SCCN(C)C)[nH]c1=O	-
CCCOC(=O)C(C)Oc1ccc2c(=O)c(-c3ccc(Cl)cc3)coc2c1 (stereo not given)	3.2
Cc1ccc(C2=NN3C(C2)c2cc(Br)ccc2OC3c2ccncc2)s1 (stereo not given)	4.32
Cc1ccc(-c2cc3nccc(-c4ccc5c(c4)N(C)C(=O)CO5)n3n2)cc1	-
SMILES	Dicer inh
O=C(c1cn(CCOc2ccccc2Cl)c2ccccc12)C1CC1	-
CCCCNC(=O)NS(=O)(=O)c1ccccc1Cl	-
CCOc1ccccc1NC(=O)Nc1ccc(OC)nc1	3.8
Cn1c(=O)c2c(nc(Cl)n2Cc2ccccc2F)n(C)c1=O	-
CCOC(=O)CC(=O)CSc1nc(N)c2c3c(sc2n1)CCC3	-
O=C(CSc1nc2c(c(=O)[nH]1)CSC2)c1ccc(Cl)cc1	-
O=C1/C(=C\c2cc(-c3ccccc3)c(C(F)(F)F)s2)CSc2ccc(Cl)cc21	-
CCOCCOC(=O)COc1ccc2c(=O)c(-c3ccc(Cl)cc3)coc2c1	3.5
CCOC(=O)CSc1nc(C)c2cc(C)c(C)cc2n1	-
COc1ccc(C2Nc3ccc(C)cc3-c3cc(C)nn32)cc1 (stereo not given)	-
Cc1nn(-c2cc(C(F)(F)F)ccc2Cl)c(N)c1C(N)=S	-
Cc1nc(C(F)(F)F)nc(Sc2n[nH]c(-c3cccs3)n2)c1C	-
O=C(c1ccc(Cl)cc1)C(C(=O)N1CCc2ccccc2C1)n1ccccc1=O (stereo not given)	-
COc1ccccc1NC(=O)NC(N)=O	-
CCOC(=O)c1cc2cc(OCc3ccccc3)ccc2[nH]1	-
CC1=NN(c2ccc(N=Cc3ccc(N(C)C)cc3)cc2)C(=O)C1	-
COc1cc(C2OCC3(COC(C)=O)C(C)C=C(C)C2C3C)ccc1OC(C)=O (stereo not given)	-
Cc1cc(C)cc(Oc2coc3cc(OC(C)C(=O)OCC(C)C)ccc3c2=O)c1 (stereo not given)	3.6
O=C1CC(c2ccccc2)Cc2nc(NCc3ccco3)ncc21 (stereo not given)	3.9
CN1CCc2c(sc3[nH]c(=S)n(-c4ccccc4)c(=O)c23)C1	-
Cc1[nH]n(C)c(=O)c1N=Nc1c(Cl)cc(C(F)(F)F)cc1Cl	-
O=S(=O)(Nc1ncccn1)c1ccc(C(F)(F)F)cc1Cl	3
O=C(NCc1ccc2c(c1)OCO2)C1CC(c2cccc(Br)c2)=NO1 (stereo not given)	-
O=C(O)c1cc2cc(Cc3cccnc3)ccc2o1	3.6
CCCn1c(NCc2ccccn2)nc2ccccc21	-
SMILES	Dicer inh
CCOC(=O)C1=C(C)N(C(C)=O)C(SC)=NC1c1ccccc1 (stereo not given)	-
COc1cc(C)c(C(C)C)cc1S(=O)(=O)NCCN1CCOCC1	-
CSc1sc(Cl)c(-c2ccc(Cl)cc2)c1C#N	-
O=C1CC(c2ccccc2Cl)Cc2nc(NCCc3ccccc3)ncc21 (stereo not given)	-
O=C(Cn1cnc([N+](=O)[O-])n1)NCc1cccnc1	-
Cc1ccccc1-c1nc2cc(N)ccc2o1	-
CCOC(=O)C1=C(C)NC2=C(C(=O)CCC2)C1c1cc2c(cc1Cl)OCO2 (stereo not given)	-
O=C(CC1(O)C(=O)N(CCc2ccccc2)c2ccc(Br)cc21)c1ccccn1 (stereo not given)	-
COc1cc(OC)c(C2Nc3cccc4cccc(c34)N2)c(OC)c1	-
CCOC(=O)C1=C(C)Nc2nnnn2C1c1ccccc1 (stereo not given)	3.1
COc1ccc(/C(O)=C2/C(=O)C(=O)N(CCN3CCOCC3)C23C(=O)N(C)c2ccccc23)cc1 (stereo not given)	3.5
CCOC(=O)c1cc(-c2ccccc2)sc1NC(=O)CN1CCN(c2ccccc2)CC1	-
Cc1ccc(-c2nnc(Nc3ccc(O)cc3)c3ccccc23)cc1S(=O)(=O)N(C)C	-
CN(C)S(=O)(=O)N(CC(=O)Nc1ccc2c(c1)OCCO2)c1ccccc1	-
c1ccc(C2CN(Cc3ccco3)C(c3ccccc3)O2)cc1 (stereo not given)	3.5
Fc1ccc2c(c1)/C(=N/NC(=S)NCC1CCCO1)CCS2 (stereo not given)	-
COc1ccc(C2Nc3ccc(C(=O)c4ccccc4)cc3NC3=C2C(=O)CCC3)c(OC)c1 (stereo not given)	-
COC(=O)Cc1nc(NC(=O)c2nc(-c3ccccc3)oc2C)sc1C	-
Cc1nn2c(N)cc(-c3ccccc3)nc2c1-c1ccccc1	3.8
CN(C)c1ccc(O)c2c1CC1CC3[C@@H](N(C)C)C(=O)C(C(N)=O)=C(O)[C@]3(O)C(=O)C1=C2O (stereo not given in full)	6.09
Cn1cc(Br)c(-c2cccc(N3C(=O)CC(C)(C)CC3=O)c2)n1	-
c1ccc(-c2noc(CSc3nnc(-c4cccs4)n3-c3ccccc3)n2)cc1	3.6
C=C(C)Cn1c(COc2ccc(OC)cc2)nc2ccccc21	-
Cc1c(C)n(C(=O)CSc2nc(O)cc(=O)[nH]2)c2ccccc12	-
CC(=O)N1CCc2cc(Br)ccc21	-
O=c1[nH]c2sc(-c3ccccc3)cc2c(=O)n1-c1cccc(Cl)c1	4.4
CO/C(N)=N/C(=S)Nc1ccccc1	-
O=c1[nH]c(=O)n(-c2ccccc2)c2c1CN(Cc1ccco1)CN2	-
CCOC(=O)/C(=N\Nc1cccc(C(F)(F)F)c1)c1csc(N)n1	-
